# Measured values: PubChem BioAssay (NCATS)
# Inconclusive results are not listed. Entries that show only a call come without a potency. Active and inactive are the calls of the source. Calls come from the whole dose curve; as a rule, active = well fitted curve in the direction sought with a large enough effect; inconclusive = small, poorly fitted or top-dose-only effect, or another doubt; inactive = no such curve, though single readings can be large; an effect the other way counts as inactive or inconclusive.
# Tests used:
# [1] = target: Aldehyde dehydrogenase, mitochondrial (Homo sapiens) (UniProt P05091); test: qHTS for Inhibitors of the Aldehyde Dehydrogenase Family (ALDH2) Primary screen (AID 2061308); note: nearly all actives have a fitted effect of over 55% in size
# [2] = target: Retinaldehyde dehydrogenase 3 (Homo sapiens) (UniProt P47895); test: qHTS for Inhibitors of the Aldehyde Dehydrogenase Family (ALDH1A3) Primary screen (AID 2061315)
Structure (SMILES),Potency [1],Potency [2]
O=C(NC(NC(=S)Nc1ccc(F)c([N+](=O)[O-])c1)C(Cl)(Cl)Cl)C(c1ccccc1)c1ccccc1 (centres undefined),inactive,inactive
Cc1cccc(CNc2ncnc3ccc(-c4ccc5c(c4)OCO5)cc23)c1,inactive,inactive
CCCn1c(C)nc2c(Nc3ccccc3)nc(C)nc21,inactive,inactive
Cc1cccc(-n2cnc3cc(C(=O)N4CCCC(C(F)(F)F)C4)ccc32)c1 (centres undefined),inactive,inactive
O=C1c2ccccc2C(=O)N1c1cnc2ccccc2c1,inactive,inactive
CCN(CC)Cc1cccc(/C=C/c2nc3ccc(F)cc3c(=O)n2-c2ccccc2Cl)n1,inactive,inactive
CS(=O)(=O)c1ccc(C(=O)OCC(=O)N2CCC(c3ccccc3)CC2)cc1[N+](=O)[O-],inactive,inactive
COc1cccc(CN2C(=O)c3ccccc3NC2c2ccc(OC)c(COc3c(C)cc(NC(C)=O)cc3C)c2)c1 (centres undefined),inactive,inactive
COc1cccc(CNc2ccc(S(=O)(=O)Nc3nccs3)cc2)c1O,inactive,inactive
COc1ccc(Br)cc1S(=O)(=O)N1CCN(S(=O)(=O)c2ccc3c(c2)OCCO3)CC1,inactive,inactive
FC(F)(F)c1ccccc1-c1nc(NCc2ccc(Cl)c(Cl)c2)c2ccccc2n1,inactive,inactive
CC(=O)NS(=O)(=O)c1ccc(NC(=O)c2cc(-c3ccc(C)c(C)c3)nc3ccccc23)cc1,inactive,inactive
COc1cc(O)c(C(CC(=O)N2CCC[C@H](C)C2)c2ccc3c(c2)OCO3)c(OC)c1 (some centres undefined),inactive,inactive
COc1ccc(CNc2nc(-c3ccccc3C(F)(F)F)nc3ccccc23)cc1,inactive,inactive
O=S(=O)(c1ccc(Cl)cc1)N1CCN(S(=O)(=O)c2ccc3c(c2)OCCO3)CC1,inactive,inactive
Cc1ccc(CNc2nc(-c3ccccc3C(F)(F)F)nc3ccccc23)cc1,inactive,inactive
Cc1cnc(-c2ccccc2C(C)C)nc1NCC1CCN(C)CC1,inactive,inactive
O=C(O)CC(=O)OC[C@H]1O[C@@H](Oc2ccc3c(c2)OC[C@H]2c4cc5c(cc4O[C@@H]32)OCO5)[C@H](O)[C@@H](O)[C@@H]1O,inactive,inactive
COc1ccc([S+](=O)([O-])N2CCCN([S+](=O)([O-])c3ccc(OC)c(NC(C)=O)c3)CC2)cc1NC(C)=O,inactive,inactive
N#Cc1ccc(N[S+](=O)([O-])c2ccc(Nc3nc(-c4ccccc4)cs3)cc2)cc1,inactive,inactive
CC1CCC2C(C)(C)C(O)CCC2(C)C12Cc1c(O)cc3c(c1O2)CN(C(CCCN=C(N)N)C(=O)O)C3=O (centres undefined),inactive,inactive

Structure (SMILES),Potency [1],Potency [2]
COc1ccc2nc(-c3ccc(Cl)cc3)sc2c1,inactive,inactive
C[C@@H](NC(c1ccc(F)cc1)c1ccc2cccnc2c1O)c1ccccc1 (some centres undefined),inactive,inactive
COc1ccc(NC(=O)c2ccc(-c3nc4ccccc4[nH]3)cc2)cc1OC,inactive,inactive
Cc1ccc(S(=O)(=O)Nc2cnccc2C(=O)Nc2nc(-c3ccccc3)cs2)cc1,inactive,inactive
COc1cccc(C2c3c(ncn(CCN4CCOCC4)c3=N)Oc3ccc4ccccc4c32)c1 (centres undefined),inactive,inactive
Cc1cc(NC(=O)Nc2nnc(-c3ccncc3)s2)ccc1F,inactive,inactive
CCOc1ccc(CCNC(=O)c2cc3sccc3n2Cc2ccccn2)cc1OCC,inactive,inactive
COc1cccc(CNc2ccc(S(=O)(=O)Nc3ccc(-c4ccccc4)cc3)cc2)c1O,inactive,inactive
COc1cccc(C2c3c(ncn(-c4cccc(OC)c4)c3=N)Oc3ccc4ccccc4c32)c1 (centres undefined),inactive,inactive
Cc1c(P(=S)(c2ccccc2)c2ccccc2)[n+]2ccccc2n1CCCCCc1ccccc1,inactive,inactive
Cc1ccc(-c2cc(C(=O)Nc3cccc(Cl)c3)c3ccccc3n2)cc1C,inactive,inactive
COc1ccc(C2Nc3ccccc3C(=O)N2Cc2cccs2)cc1COc1c(C)cc(NC(C)=O)cc1C (centres undefined),inactive,inactive
COc1ccc2c(c1)Oc1nc(-c3ccc(C)cc3)nc(SCC(=O)Nc3cccc(C(=O)O)c3)c1C2,inactive,inactive
COc1cccc(-c2nnc3n2N=C(c2c(OC)cccc2OC)CS3)c1,inactive,inactive
Cc1cc(NS(=O)(=O)c2ccc(N(C)C(=O)Cc3ccc(Cl)c(Cl)c3)cc2)no1,inactive,inactive
N#Cc1ccc(C[C@H](C(=O)O)N2C(=O)c3ccc(C(=O)O)cc3C2=O)cc1,inactive,inactive
COc1cccc(-c2ccc3ncnc(NCc4cccc(F)c4)c3c2)c1,inactive,inactive
COc1ccc(C2Nc3ccccc3C(=O)N2CCCN(C)C)cc1COc1c(C)cc(NC(C)=O)cc1C (centres undefined),inactive,inactive
C=C1C(=O)OC2/C=C(\COC(C)=O)CC/C=C(\C=O)CC(OC(=O)CC(C)C)C12 (centres undefined),inactive,inactive
Cc1ccnc(NC(=S)N2CCC(Nc3cccc(C(F)(F)F)c3)CC2)c1,inactive,inactive
C[C@@H]1CC[C@]2(C(=O)O)CC[C@]3(C)C(=CCC4[C@@]5(C)C[C@@H](O)[C@H](O)[C@@](C)(CO)C5CC[C@]43C)C2[C@H]1C (some centres undefined),inactive,inactive
